# JMJD2A Tudor – inhibitors of human JMJD2A Tudor domain. O75164. AlphaScreen JMJD2A-Tudor / H3K4me3 peptide binding. Potency, µM (highest dose often 114 µM), for inactives: top-dose activity change, negative = inhibition, most hits filed as inhibitors. 4.4% of 390,000 active; note: % is set by controls: 0 for no effect and ±100 for the full control effect; nearly all actives have a fitted effect of over 50% in size
# G9a inh – blocks human histone lysine methyltransferase G9a; Q96KQ7; G9a H3K9 monomethylation, AlphaScreen, 2 h; Potency, µM (highest dose often 102 µM), for the others: at the highest dose activity, negative = inhibition, usual class: inhibitors; 8.8% of 350,000 active; AID 504332; note: % is set by controls: 0 for no effect and ±100 for the full control effect; nearly all actives have a fitted effect of over 75% in size
#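 G9a (20 nM) preincubated 15 min RT with compounds, then 500 nM biotinylated H3K9 peptide and 20 uM SAM added; 2 h RT reaction. Monomethyl-H3K9 product detected by AlphaScreen with anti-H3K9me1 antibody, streptavidin donor and anti-rabbit IgG acceptor beads.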
# Sfp PPTase inh – blocks B. subtilis Sfp PPTase activity; AID 1490; Potency, µM, inactives show largest response in the series, negative = inhibition, actives largely listed as inhibitors; Biochemical Sfp PPTase activity, qHTS; 3.5% of 310,000 active; Q9F4F7;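 note: the enzyme is Sfp with the accession as filed and its product quenches rhodamine fluorescence; 0% = enzyme reaction without inhibitor and -100% = no enzyme wells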
#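 After 15 min at room temperature with compound, 15 nM Sfp received 5 uM rhodamine-CoA plus 12.5 uM BHQ-2-ybbR (50 mM Hepes pH 7.6, 10 mM MgCl2). Rate came from the fluorescence difference over 30 min, ex 525/em 598 nm.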
# L3MBTL1 inh – inhibitors of human L3MBTL1; Q9Y468; AlphaScreen L3MBTL1–H3K9me1 peptide binding; Potency, µM (top dose mostly 57.1 µM), inactives show top-dose activity, negative = inhibition, actives largely listed as inhibitors; 0.66% of 230,000 active; AID 485360; note: % is set by controls: 0 for no effect and ±100 for the full control effect; nearly all actives have a fitted effect of over 60% in size
#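 Displacement of a biotinylated histone H3(1-15) peptide monomethylated at Lys9 (75 nM) from L3MBTL1 (50 nM) was measured by AlphaScreen after a 30 min room-temperature compound incubation; cefsulodin titration served as intraplate control.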
# BAZ2B inh – inhibitors of human BAZ2B bromodomain; Q9UIF8; AlphaScreen BAZ2B-H3K14Ac peptide displacement; Potency, µM (doses to about 114 µM), without a hit: at the highest dose activity change, negative = inhibition, hits mostly inhibitors; 4.4% of 360,000 active; AID 504333; note: % is set by controls: 0 for no effect and ±100 for the full control effect; nearly all actives have a fitted effect of over 60% in size
# Target sequence (Q9UIF8 whole entry, looked up): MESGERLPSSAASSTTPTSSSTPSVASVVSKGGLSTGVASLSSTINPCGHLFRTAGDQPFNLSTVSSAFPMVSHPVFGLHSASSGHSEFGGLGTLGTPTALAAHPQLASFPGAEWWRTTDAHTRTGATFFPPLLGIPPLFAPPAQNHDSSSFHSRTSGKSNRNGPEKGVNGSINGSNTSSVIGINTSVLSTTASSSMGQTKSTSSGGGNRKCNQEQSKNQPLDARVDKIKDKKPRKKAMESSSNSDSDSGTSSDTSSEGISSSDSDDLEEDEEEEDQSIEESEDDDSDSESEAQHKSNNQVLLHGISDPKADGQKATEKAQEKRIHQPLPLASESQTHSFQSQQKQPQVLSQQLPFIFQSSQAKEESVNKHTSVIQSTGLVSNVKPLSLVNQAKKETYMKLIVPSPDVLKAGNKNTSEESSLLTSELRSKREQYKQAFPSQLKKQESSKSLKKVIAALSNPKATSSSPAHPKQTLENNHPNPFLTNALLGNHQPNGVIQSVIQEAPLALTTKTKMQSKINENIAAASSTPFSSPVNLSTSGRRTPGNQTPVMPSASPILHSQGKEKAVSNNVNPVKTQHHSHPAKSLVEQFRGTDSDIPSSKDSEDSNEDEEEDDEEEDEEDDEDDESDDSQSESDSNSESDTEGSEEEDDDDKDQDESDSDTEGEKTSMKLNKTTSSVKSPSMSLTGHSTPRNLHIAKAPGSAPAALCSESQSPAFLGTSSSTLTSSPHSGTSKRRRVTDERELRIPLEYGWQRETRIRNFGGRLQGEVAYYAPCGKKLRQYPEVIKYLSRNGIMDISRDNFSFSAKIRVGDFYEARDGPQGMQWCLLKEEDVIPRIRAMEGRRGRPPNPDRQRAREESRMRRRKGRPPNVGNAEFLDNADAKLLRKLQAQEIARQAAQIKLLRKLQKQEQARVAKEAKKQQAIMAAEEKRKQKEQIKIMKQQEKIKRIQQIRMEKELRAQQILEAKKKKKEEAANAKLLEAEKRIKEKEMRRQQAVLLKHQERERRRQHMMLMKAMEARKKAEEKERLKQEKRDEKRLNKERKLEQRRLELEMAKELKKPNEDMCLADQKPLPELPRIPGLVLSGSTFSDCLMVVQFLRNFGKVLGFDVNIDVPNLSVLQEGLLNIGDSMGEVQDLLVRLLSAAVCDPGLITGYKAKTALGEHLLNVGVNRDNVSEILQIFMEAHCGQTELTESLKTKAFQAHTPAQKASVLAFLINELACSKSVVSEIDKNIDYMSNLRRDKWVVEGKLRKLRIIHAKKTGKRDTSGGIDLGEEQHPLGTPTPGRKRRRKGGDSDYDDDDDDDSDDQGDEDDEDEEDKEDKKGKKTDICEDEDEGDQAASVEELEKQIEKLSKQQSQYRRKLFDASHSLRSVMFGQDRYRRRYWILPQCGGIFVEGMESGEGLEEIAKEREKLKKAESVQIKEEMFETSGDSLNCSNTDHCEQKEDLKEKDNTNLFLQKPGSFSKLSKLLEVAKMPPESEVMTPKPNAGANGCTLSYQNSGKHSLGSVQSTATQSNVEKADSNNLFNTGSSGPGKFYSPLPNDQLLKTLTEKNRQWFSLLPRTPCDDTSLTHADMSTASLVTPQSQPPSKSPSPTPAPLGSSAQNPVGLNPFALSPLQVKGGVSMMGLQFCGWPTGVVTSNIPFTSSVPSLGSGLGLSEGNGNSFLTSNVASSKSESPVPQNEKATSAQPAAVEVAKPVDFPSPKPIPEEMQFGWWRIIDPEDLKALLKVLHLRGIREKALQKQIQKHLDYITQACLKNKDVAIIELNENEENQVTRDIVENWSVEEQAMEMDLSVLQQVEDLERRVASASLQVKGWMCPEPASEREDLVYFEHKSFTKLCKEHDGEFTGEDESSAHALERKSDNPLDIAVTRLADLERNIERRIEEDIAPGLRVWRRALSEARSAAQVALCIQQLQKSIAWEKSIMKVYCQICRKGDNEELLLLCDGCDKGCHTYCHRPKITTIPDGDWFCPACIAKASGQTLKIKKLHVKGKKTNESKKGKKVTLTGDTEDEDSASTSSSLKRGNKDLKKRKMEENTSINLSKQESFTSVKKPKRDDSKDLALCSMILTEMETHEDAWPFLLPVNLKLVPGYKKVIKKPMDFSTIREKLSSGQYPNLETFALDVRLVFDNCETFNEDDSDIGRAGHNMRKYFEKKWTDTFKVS
#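 Inhibition is scored as reduced AlphaScreen emission. The BAZ2B/b-H3(5-23)K14Ac complex (50 nM each) in PBS pH 7.4, 0.01% Tween-20 meets compound (up to 110 uM) for 30 min at RT before bead addition.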
# HP1b binding inh – inhibitors of HP1-beta chromodomain binding to methylated histone tails; P83916; AlphaScreen HP1-beta / biotin-H3K9me3 peptide binding; Potency, µM (titrated, usually from 114 µM), for the others: at the highest dose activity change, negative = inhibition, usual class: inhibitors; 0.56% of 390,000 active; AID 540317; note: nearly all actives have a fitted effect of over 70% in size
#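 HP1-beta protein (50 nM final) preincubated 30 min at room temperature with biotinylated H3(1-18)K9me3 peptide (50 nM) in PBS pH 7.4, 0.01% Tween-20, then compound added for 30 min. AlphaScreen streptavidin donor/nickel chelate acceptor beads (10 ug/mL final), 30 min dark, luminescence read.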
# The depositor's hits bear a star; ? = inconclusive; . = no result given; [ ] = another dose, or the depositor's remark. Rows were chosen to be rich in hits. Some 12% of all compounds tested hit in one or more screens of this group. Calls come from the whole dose curve; as a rule, active = well fitted curve in the direction sought with a large enough effect; inconclusive = small, poorly fitted or top-dose-only effect, or another doubt; inactive = no such curve, though single readings can be large; an effect the other way counts as inactive or inconclusive. Potency is the fitted concentration of half-maximal effect.
SMILES,JMJD2A Tudor,G9a inh,Sfp PPTase inh,L3MBTL1 inh,BAZ2B inh,HP1b binding inh
O=C(CSc1ccc(-c2ccco2)nn1)Nc1ccccc1F,-5%,40µM*,32µM*,.,-16%,27%
CC(=O)Nc1ccc(Nc2nc(Nc3ccc(Cl)cc3)nc(N3CCOCC3)n2)cc1,-14%[57.1 µM],.,.,.,.,3%[57 µM]
CN(C)c1ccc(CNC(=O)CN2C(=O)CSc3ccc(S(=O)(=O)N4CCCC4)cc32)cc1,?,11µM*,.,.,?,-23%
CCN(CC)c1ccc(NC(=O)c2cc(C)nc3c2c(C)nn3-c2ccc(C)cc2)c(C)c1,-5%,-44%[59 µM],.,.,9%[57.1 µM],26%
CC(C)OCCCn1c(NN)nc2ccccc2c1=O,-26%,?,0%,.,-27%,24%
CN(c1ccccc1)S(=O)(=O)c1ccc(NC(=O)c2nc(S(C)(=O)=O)ncc2Cl)cc1,?,11µM*,28µM*,.,-26%,2%
Cc1ccc(/C=C/C(=O)OCC(=O)NC(=O)NCc2ccccc2)cc1,-9%,27%[12.7 µM],.,2%,8%,27%
C=CCn1c(NC(=O)c2ccc(Br)o2)c(C(=O)OCC)sc1=S,89µM*,3.2µM*,?,4%,-30%,-39%
CCOC(=O)c1c(C)[nH]c(CCC(=O)NCCCN2CCN(c3ccccc3F)CC2)c1C,?,-7%[59 µM],.,.,-28%,9%[57 µM]
COc1ccc(NC(=O)CN(CC(=O)Nc2ccc(OC)cc2)C(C)(C)CO)cc1,-15%,71µM*,12%,.,-23%,14%
CCSc1ccccc1C(=O)NCc1cccnc1,-16%,8.9µM*,-4%,4%,-12%,21%
Cc1cccc2c1-c1sc(C(=O)N3CCN(c4ccccc4)CC3)cc1CO2,-1%,3%[59 µM],.,.,-1%,48%
O=C(Nn1c(=O)[nH]c2ccsc2c1=O)c1ccccc1,-17%,12%[59 µM],1%,9%,-1%,15%
CC(C)c1ccc(NS(=O)(=O)c2ccc3[nH]cc(C(=O)NCC4CCCO4)c(=O)c3c2)cc1 (configuration not stated),-30%,?,.,.,.,19%
O=C1/C(=C/c2cccnc2)SC(=S)N1Nc1ccccc1,-7%,40µM*,-25%,-15%,?,19%
COc1ccc(NC(=S)c2ccc3ccccc3n2)cc1,40µM*,7.9µM*,22µM*,.,11µM*,10µM*
O=C(CSc1nc(NS(=O)(=O)c2ccccc2)cc(=O)[nH]1)Nc1cccc(C(F)(F)F)c1,9%,?,10%,.,?,13%
COc1ccc(CN2CCN(C(=O)c3ccco3)CC2)cc1OCc1ccccc1,?,11µM*,-17%,-5%,56µM*,?
CC1(C)CC(=O)C2=C(C1)OC(N)=C(C#N)C21CCN(C(=O)OCc2ccccc2)CC1,-23%,-33%[2.33 µM],-3%,.,11%,4%
CCN(CC)P(=O)(Nc1cccc(C(F)(F)F)c1)c1ccc(N(C)C)cc1NC(=O)c1ccco1 (configuration not stated),?,32µM*,16%,.,?,6%
Cc1cc(C)cc(C(=O)NN2CCN(C)CC2)c1,22µM*,3%[12.7 µM],15%,8%,4%,-5%
O=C(N/N=C1/C[C@@H](O)[C@@H](O)[C@@H]2[C@@H]3C(=O)N(C4CCCCC4)C(=O)[C@H]3CC[C@H]12)OCc1ccccc1,.,.,9%,.,.,.
CCn1c(CCCOc2ccc(Cl)cc2Cl)n[nH]c1=S,-23%,?,-15%,-13%,-30%,34%
CCN(CC)c1ccc(NC2CC(=O)N(CCc3ccc(OC)cc3)C2=O)cc1 (configuration not stated),40µM*,?,32µM*,.,35µM*,?
COc1ccc(Cn2c(=S)[nH]c3ccccc32)cc1,-23%,1.8µM*,-15%,-6%,-30%,33%
SMILES,JMJD2A Tudor,G9a inh,Sfp PPTase inh,L3MBTL1 inh,BAZ2B inh,HP1b binding inh
COc1ccc(NC(=O)NCCCN2CCCC2=O)cc1,-10%,?,13%,5%,-2%,48%
COc1ccc(C2C(=O)N(C3CCCCCC3)CC(=O)N2Cc2ccc(C)cc2)cc1 (configuration not stated),-14%,-22%[59 µM],.,.,-2%,35%
Nc1cc(C(=O)O)ccc1Sc1ccccc1C(=O)O,-32%,4.5µM*,16µM*,.,-33%,-8%
c1ccc2c(N3CCCCC3)nc(N3CCCCC3)nc2c1,30%,-11%[59 µM],?,43%,15%,72%
Cc1cc(C)c(NC(=O)CSc2ncc(S(=O)(=O)c3ccc(C(C)(C)C)cc3)c(=O)[nH]2)c(C)c1,-24%,13%[59 µM],.,.,-14%,34%
S=c1[nH]nc(-c2ccncc2)n1/N=C/c1cccc2ccccc12,.,1.1µM*,-6%,-5%,-7%,.
Cc1cc(C)nc(CCNC(=O)CC2C(=O)NCCN2Cc2ccc(F)cc2Cl)n1 (configuration not stated),-7%,45µM*,-7%,.,-5%,16%
COc1ccccc1CNCc1cccc(Oc2ccccc2)c1,40µM*,8.9µM*,-13%,5%,25µM*,-9%
Cc1c(N2C(=O)/C(=C\C3CC=CCC3)SC2=S)c(=O)n(-c2ccccc2)n1C (configuration not stated),-20%,?,50µM*,.,-31%,-24%
CCCC(=O)Nc1nnc(S(=O)(=O)N(C)Cc2ccco2)s1,?,?,45µM*,.,?,-13%[57 µM]
CCn1c(-c2ccc(OC)c(OC)c2)n[nH]c1=S,3.5µM*,2µM*,?,.,0%,-3%
CCC(=O)N1CCc2cc(Br)cc(S(=O)(=O)CCC(=O)NCCc3ccc(Cl)cc3)c21,-1%,4%[59 µM],.,.,1%,37%
COc1ccc(C2CC(=O)c3cnc(NC(=O)c4ccco4)nc3C2)cc1 (configuration not stated),-25%,21%,9%,.,-28%,16%
c1ccc(COc2ccc(CNCc3cccs3)cc2)cc1,17%,14%,56µM*,23%,44%,50%
COc1ccc(-c2nc3c4ccccc4n(CC(=O)N4CCN(c5ccccc5F)CC4)c(=O)n3n2)cc1,-7%,5%[59 µM],.,.,-3%,15%
COc1ccc(-c2cn3c(n2)sc2cc(C(=O)Nc4cc(Cl)ccc4C)ccc23)cc1,-8%,-3%[59 µM],.,.,-6%,23%
C[C@H]1Cc2c(-c3ccccc3)nc3c(c2CO1)CN(C(=O)c1cccnc1)CC3,.,.,8%,.,.,.
COc1cc(NC(=O)CCc2c(C)nc3c4c(C)cc(C)nc4nn3c2C)cc(OC)c1,?,?,.,.,-28%,-23%
CN(C)CCCN=Cc1c(O)n(Cc2ccccc2)c(=O)c2ccccc12,?,-63%[59 µM],-7%,.,-17%,-20%

# Assay outcomes: PubChem BioAssay, National Center for Advancing Translational Sciences (NCATS)
